# An excerpt weighted towards active compounds, which were near 5.7% of everything screened.
# Giardia killer: Giardia lamblia killing. AID 540267. activity change, % at 7.66 µM, hits read low. Giardia lamblia trophozoite viability. 0.15% of 340,000 active; in the data active = activity change below about -80%; inconclusive = between about -30% and that limit;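 also: parasites exposed to compound for two days anaerobically before the ATP read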
#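 Compounds were tested on trophozoites seeded at 100 cells/well and held 48 hrs at 37 deg C anaerobically. An ATP-based luminescent kit measured the remaining live cells.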
# PI4K2A inh: blocks human PI4K2A kinase activity; 0.13% of 420,000 active; AID 1346378; purified PI4K2A, ADP-Glo luminescence, 1 h; hits give low values; activity change, negative = inhibition, % at 76.9 µM; in the data active = activity change below about -50%; inconclusive = mostly about -30% to -49%;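 also: -100% = wells without enzyme as full effect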
# Target sequence (Q9BTU6 whole entry, looked up): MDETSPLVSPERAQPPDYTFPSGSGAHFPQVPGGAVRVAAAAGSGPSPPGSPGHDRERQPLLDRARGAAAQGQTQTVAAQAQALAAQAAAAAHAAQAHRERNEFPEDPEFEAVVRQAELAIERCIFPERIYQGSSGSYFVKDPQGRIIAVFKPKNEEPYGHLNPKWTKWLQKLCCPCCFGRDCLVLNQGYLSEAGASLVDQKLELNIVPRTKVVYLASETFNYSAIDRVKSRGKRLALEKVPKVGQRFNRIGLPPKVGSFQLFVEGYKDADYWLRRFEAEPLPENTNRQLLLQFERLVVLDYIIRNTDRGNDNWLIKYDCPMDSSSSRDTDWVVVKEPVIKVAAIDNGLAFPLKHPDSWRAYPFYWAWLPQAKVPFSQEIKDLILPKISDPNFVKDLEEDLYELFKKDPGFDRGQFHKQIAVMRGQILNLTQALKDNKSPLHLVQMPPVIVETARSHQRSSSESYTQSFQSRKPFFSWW
#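 In this quantitative HTS, ADP production by PI4K2A was quantified luminescently after 1 h at ambient temperature; 100 microM adenosine served as plate-quality control.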
# KB-3-1 tox: KB-3-1 parental cell cytotoxicity | KB-3-1 viability, CellTiter-Glo ATP luminescence, 72 h | Potency, µM (titrated, usually from 46.1 µM), hits mostly cytotoxic | 1.4% of 400,000 active | AID 1347075; also: potency is read from the fitted curve at half-maximal effect; nearly all actives have a fitted effect of over 60% in size
#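 Here the drug-naive KB-3-1 line serves as comparator for MDR sub-line selectivity; cells received compound titrations, 72 h at 37 °C, then CellTiter-Glo readout.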
# KB-V1 MDR tox: kills drug-selected multidrug resistant KB-V1 cells; KB-V1 MDR cells viability, CellTiter-Glo, 72 h; AID 1347076; Potency, µM (titrated, usually from 46.1 µM), usual class: cytotoxic; 3.4% of 400,000 active; also: potency is read from the fitted curve at half-maximal effect; nearly all actives have a fitted effect of over 60% in size
#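 qHTS viability screen in drug-selected KB-V1 MDR cells: 72 h compound treatment at 37 degrees C, ATP luminescence end point.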
# A549 viability: kills or reduces viability of A549 cells in Nrf2 counter-screen. A549 ARE-Fluc cells, CellTiter-Fluor viability, 18-24 h. Potency, µM (highest dose often 46 µM), without a hit: top-dose activity change, negative = cytotoxicity, hits mostly inhibitors. 0.16% of 390,000 active; also: potency is read from the fitted curve at half-maximal effect
#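 Cytotoxicity counterscreen: CellTiter-Fluor fluorescence was measured in A549 ARE_Fluc cells after 18-24 h of compound exposure in a concentration series. The subsequent BugLite luminescent read reports ARE-luciferase activity.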
# Nrf2 block: inhibitors of Nrf2 signaling; A549 ARE-Fluc reporter, luciferase luminescence, 18-24 h; AID 504444; Potency, µM (highest dose often 46 µM), for inactives: top-dose activity change, negative = inhibition, usual class: inhibitors; 2.1% of 360,000 active; also: potency is read from the fitted curve at half-maximal effect; nearly all actives have a fitted effect of over 60% in size
#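 Concentration-response testing used A549 ARE_Fluc cells at 5000 cells/well. Following an 18-24 h compound incubation, viability was read by fluorescence (Ex 405/Em 525) and luciferase output by luminescence.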
# An asterisk follows results filed as active; i = inactive; ? = inconclusive; . = not tested or not shown; [ ] = another dose, or the depositor's remark. Unless noted, calls follow the shape of the dose curve; as a rule, active = well fitted curve in the direction sought with a large enough effect; inconclusive = small, poorly fitted or top-dose-only effect, or another doubt; inactive = no such curve, though single readings can be large; an effect the other way counts as inactive or inconclusive. Unless noted, % is scaled to controls: 0 for no effect and ±100 for the full control effect.
SMILES,Giardia killer,PI4K2A inh,KB-3-1 tox,KB-V1 MDR tox,A549 viability,Nrf2 block
O=C(Nc1cccc(F)c1)c1ccc(S(=O)(=O)NCC2CCCO2)cc1 (configuration not stated),13.3,0.8,i,16.4µM*,-4.1%,20.6µM*
Cc1ccc(NC(=O)C2CCCN(c3ncccn3)C2)c(C)c1 (configuration not stated),15.5,5.3,i,i,-0.5%,?
CC(=O)Nc1sc2c(c1-c1cc3ccccc3o1)CCNC2,.,-0.7,.,.,.,.
COc1ccc(C2c3c(ncn(CCCc4ccccc4)c3=N)Oc3ccc4ccccc4c32)cc1OC (configuration not stated),.,.,.,.,-11.9%,3.9%
CC(C)NS(=O)(=O)c1ccc(CCC(=O)Nc2cc(Cl)ccc2Oc2ccccc2)cc1,-14.8,5.3,?,i,-11.5%,.
COc1ccc(-n2cc(CNC(C)c3ccncn3)c(-c3cccc(F)c3)n2)cc1 (configuration not stated),-3.2,-8.4,i,i,1.3%,-0.1%
C=CCN1C(c2cccc(C(F)(F)F)c2)=CS/C1=C(/C#N)c1nnc(N2CCOCC2)n1-c1ccccc1,18.5,3.2,?,4.11µM*,-2.8%,?
CC(C)Cn1nc(NC(=O)c2ccco2)c2cc3ccccc3nc21,20.1,-0.8,?,?,20.3%,16.4µM*
Cc1cc(Br)ccc1NC(=O)CN(C)C(=O)C1CCN(c2ncnc3sc(C)c(C)c23)CC1,25.4,-0.9,i,?,20.6µM*,?
CC1CN(C(=O)N2CCC(C(=O)NCCCc3ccccc3)CC2)c2cc(Cl)ccc2O1 (configuration not stated),.,-0.2,i,i,-0.5%,-13.1%
CCOC(=O)c1ccc(-n2c(CCC(=O)O)ccc2-c2ccc(Br)cc2)cc1,.,0.0,.,.,-0.7%,-5.6%
CCN(CC)C(=O)CSc1nc2c(sc(=S)n2Cc2ccco2)c(=O)n1-c1ccccc1,1.8,-4.8,i,8.2µM*,-12.5%,?
Cc1ccc(N2CC(NC(=O)C3CC3)CC2=O)cc1C (configuration not stated),.,-0.9,.,.,0.5%,.
O=C(CCCCCN1C(=O)C2C3C=CC(C3)C2C1=O)Nc1ccc2ncccc2c1 (configuration not stated),.,-21.3,.,.,.,.
CCCOC(=O)C1=C(C)NC2=C(C(=O)CCC2)C1c1cccs1 (configuration not stated),6.3,2.9,i,23.1µM*,-4.3%,8.7%
O=C(/C=C/c1ccccc1)c1ccc2c(c1)OCO2,6.3,-17.2,i,i,8.1%,26.0%
C=CCN(c1ccccc1OC)S(=O)(=O)c1cccc(C(=O)OCC(=O)N2CC(C)OC(C)C2)c1 (configuration not stated),0.2,-0.2,i,4.11µM*,8.9%,-25.9%
COc1cc(-c2cc(NC(C)=O)c3ncc(-c4ccc(F)cc4)n3c2)cc(OC)c1OC,.,0.4,i,16.4µM*,.,.
CN(C)c1ccc(/C=C/c2cc(N(C)C)nc3ccccc23)cc1,.,.,0.581µM*,1.84µM*,.,.
N#C/C(=C\c1cccnc1)c1nc2ccccc2[nH]1,1.7,-2.9,?,23.1µM*,?,1.5%
Cc1ncoc1C(=O)Nc1ccc(Oc2ccccc2)cc1,-17.1,-3.4,i,18.4µM*,-19.0%,-10.7%
COC(=O)c1cn(-c2ccc(-c3noc4c3C(=O)N(CC(=O)N3CCOCC3)CC4)cc2)nn1,.,0.3,.,.,.,.
COC(=O)[C@]12C[C@H](CC(=O)NCCCN3CCCC3=O)C(=O)N(Cc3cccc4ccccc34)C1=C[C@H](C(C)(C)C)O[C@@H]2C,.,-2.0,.,.,.,.
CCCn1cc(S(=O)(=O)c2ccc(Cl)cc2)c(=O)c2cc(OC)ccc21,4.4,0.6,?,7.31µM*,?,3.8%
Cn1cnc(C(=O)NCc2ccc(CNC(=O)OC(C)(C)C)cc2)c1C(=O)NCc1ccc(CNC(=O)OC(C)(C)C)cc1,-15.6,3.0,i,i,0.8%,18.4µM*
SMILES,Giardia killer,PI4K2A inh,KB-3-1 tox,KB-V1 MDR tox,A549 viability,Nrf2 block
CCOC(=O)c1c(NC(=O)c2ccoc2C)sc2c1CCC2,-1.8,0.5,i,20.6µM*,-6.5%,?
CCOc1cc(C2Nc3ccccc3C(=O)N2Cc2ccco2)ccc1OCc1ccccc1Cl (configuration not stated),18.7,.,i,i,-0.2%,?
CN(C)CCC=C1c2ccccc2C=Cc2ccccc21,23.7,3.3,i,?,-1.5%,3.9%
CCOC(=O)CC[C@H]1CC[C@]2(CCCN(C(=O)C3CCCC3)C2)O1,.,0.1,.,.,.,.
CC(=NCCc1c(C)[nH]c2ccc(OCc3ccccc3)cc12)C1=C(O)CC(c2ccccc2)CC1=O (configuration not stated),-7.3,0.9,i,?,-8.0%,-25.5%
COCCNC(=O)C1=C(N)C(C(=O)Nc2ccc(C)c(S(=O)(=O)N3CCCCC3)c2)SC1=Nc1ccc(C)cc1C (configuration not stated),26.8,-0.9,i,i,3.0%[1.84 µM],?
CCCS(=O)(=O)N1CCCC(c2nc(-c3cccc(OC)c3)no2)C1 (configuration not stated),-6.9,5.0,i,11.6µM*,1.9%,7.4%
COc1ccc2c(CNCc3ccc(C)o3)c(C(=O)O)n(Cc3ccccc3C)c2c1,.,-1.0,i,i,-10.1%,14.4%
COc1ccc(N2CCN(C(=O)COC(=O)[C@@H](NC(=O)OCc3ccccc3)C(C)C)CC2)cc1,-11.5,8.2,i,6.51µM*,-6.1%,?
O=c1c(O)c(-c2ccc(O)cc2O)oc2cc(O)cc(O)c12,.,-67.0*,i,i,.,.
Cc1cccc(/C=C\c2nc3ccccc3c(=O)[nH]2)c1,-28.2,-11.2,14.6µM*,?,-1.8%,7.6%
CC(=O)c1c(C)[nH]c(C(=O)COc2cc(C)cc(C)c2)c1C,-14.5,-2.5,i,2.59µM*,-10.7%,?
Cc1ccc(-n2c(SCc3nc4ccccc4[nH]3)nnc2-c2ccccn2)cc1,.,0.9,.,.,.,.
C=C1C=C(C(F)F)n2ncc(C(=O)NCCc3ccc(Cl)cc3)c2N1,.,.,i,i,.,.
Cc1cccc(N2CCN(C(=O)C3CCN(c4ncnc5c4nc4n5CCCCC4)CC3)CC2)c1C,-1.3,-2.7,?,i,?,20.6µM*
Nc1ncnc2c1ncn2Cc1c(F)cccc1Cl,.,-7.7,.,.,.,.
O=[N+]([O-])c1ccccc1/C=C/C1Nc2cccc3cccc(c23)N1,.,-0.3,.,.,.,.
CCOC(=O)[C@]12CCCC3=C1N(CCC3)C(=O)[C@@H](CC(=O)N1CCN(C(=O)C3CC3)CC1)C2,.,-1.5,.,.,.,.
Cc1ccc(NS(=O)(=O)c2csc(C(N)=O)c2)cc1C,4.9,6.6,i,i,-13.9%,16.4µM*
COc1ccc(CNC(=O)c2cn(Cc3ccccc3OC)c(=O)s2)cc1,.,0.3,i,7.31µM*,.,.
O=C(CSc1nnc(CNc2ccccc2)o1)N1CCCc2ccccc21,10.2,4.1,i,13µM*,-0.5%,-0.2%
